This passage reports Potency and activity, negative = inhibition results from PubChem BioAssay (NCATS).

Results filed as inconclusive are left out. Values without a mark were called inactive. Calls of active or inactive are those of the source. Calls follow the shape of the dose curve; as a rule, active = well fitted curve in the direction sought with a large enough effect; inconclusive = small, poorly fitted or top-dose-only effect, or another doubt; inactive = no such curve, though single readings can be large; an effect the other way counts as inactive or inconclusive.

Test [1] concerns the target ATP-dependent 6-phosphofructokinase (Trypanosoma brucei brucei) (UniProt O15648). The experiment in a line: qHTS Assay to Find Inhibitors of T. brucei phosphofructokinase: hit validation (AID 492961).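 Also: luminescence reports ADP formed as PFK phosphorylates fructose-6-phosphate with ATP; % is scaled to controls: 0 for no effect and ±100 for the full control effect.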 The method in brief:
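Percent activity derived from corrected luminescence, normalized between 0x and 1x enzyme controls, then fitted to concentration-response curves. Conditions: 1.25 nM PFK, 0.1 mM ATP, 0.5 mM F6P, 45 min RT.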
(Quantitative high-throughput screening tests each substance at several concentrations.)

Test [2] concerns the target Luciferin 4-monooxygenase (Photinus pyralis) (UniProt P08659). The experiment in a line: Biochemical firefly luciferase enzyme assay for NPC (AID 624030).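 Also: purified P. pyralis luciferase at 10 nM with luciferin and ATP substrate; 0% = DMSO and -100% = full luciferase inhibition by PTC124 control; nearly all actives have a fitted effect of over 70% in size.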 The method in brief:
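Counter-screen for direct inhibition of the luciferase enzyme by approved-drug library compounds, run at 10 nM enzyme in 50 mM Tris acetate (final). Luminescence was read within 5 min of enzyme-buffer addition and normalized to PTC124 versus DMSO (0%).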

Test [3] can be described thus: qHTS profiling for inhibitors of Plasmodium falciparum proliferation (AID 504749). Also: nearly all actives have a fitted effect of over 60% in size. Also: potency is read from the fitted curve at half-maximal effect.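 As to activity, negative = inhibition: 0% = DMSO vehicle and full inhibition = artemisinin control.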 The conditions noted are these: P. falciparum in erythrocytes, SYBR Green DNA, 72 h, at 28.7 µM (top of the series). The method in brief: (§1)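 Fluorescence of SYBR Green-bound parasite DNA, read at 485/535 nm, served as the growth measure. Infected erythrocytes were cultured with compound 72 h; artemisinin (0.29 uM) and DMSO wells defined the normalization range.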

A further test relates to CP185. The description is as above. The conditions noted are these: P. falciparum in erythrocytes, SYBR Green DNA, 72 h; series mostly up to 28.7 µM. The method in brief: as §1
The test system of another test is CP211. The description is as above. The conditions noted are these: P. falciparum in erythrocytes, SYBR Green DNA, 72 h; series mostly up to 28.7 µM. In outline:
as §1

The test system of another test is CP238. The description is as above. The conditions noted are these: P. falciparum in erythrocytes, SYBR Green DNA, 72 h; series mostly up to 28.7 µM. In outline:
as §1

A further test concerns CP252. The description is as above. The conditions noted are these: P. falciparum in erythrocytes, SYBR Green DNA, 72 h; series mostly up to 28.7 µM. The method in brief:
as §1

The test system of the next test is CP262. The test is described as above. The conditions noted are these: P. falciparum in erythrocytes, SYBR Green DNA, 72 h; series mostly up to 28.7 µM. In outline: as §1
The next test concerns CP265. The test is described as above. The conditions noted are these: P. falciparum in erythrocytes, SYBR Green DNA, 72 h; series mostly up to 28.7 µM. In outline: as §1
The next test concerns CP269. The description is as above. The conditions noted are these: P. falciparum in erythrocytes, SYBR Green DNA, 72 h; series mostly up to 28.7 µM. In outline: as §1
A further test relates to CP286. The test is described as above. The conditions noted are these: P. falciparum in erythrocytes, SYBR Green DNA, 72 h; series mostly up to 28.7 µM. In outline: as §1
The subject of a further test is CP315. The description is as above. The conditions noted are these: P. falciparum in erythrocytes, SYBR Green DNA, 72 h; series mostly up to 28.7 µM. The method in brief: as §1
The subject of another test is CP329. The description is as above. The conditions noted are these: P. falciparum in erythrocytes, SYBR Green DNA, 72 h; series mostly up to 28.7 µM. In outline:
as §1

The next test deals with DFO2036. Described as above. The conditions noted are these: P. falciparum in erythrocytes, SYBR Green DNA, 72 h; series mostly up to 28.7 µM. In outline:
as §1

Another test deals with Dd2. The description is as above. The conditions noted are these: P. falciparum in erythrocytes, SYBR Green DNA, 72 h; series mostly up to 28.7 µM. The method in brief: as §1
The next test relates to ECU. The test is described as above. The conditions noted are these: P. falciparum in erythrocytes, SYBR Green DNA, 72 h; series mostly up to 28.7 µM. The method in brief:
as §1

A further test concerns FAB9. The test is described as above. The conditions noted are these: P. falciparum in erythrocytes, SYBR Green DNA, 72 h; series mostly up to 28.7 µM. The method in brief:
as §1

For another test, the system named is JCK. The test is described as above. The conditions noted are these: P. falciparum in erythrocytes, SYBR Green DNA, 72 h; series mostly up to 28.7 µM. In outline:
as §1

A further test deals with N140. The test is described as above. The conditions noted are these: P. falciparum in erythrocytes, SYBR Green DNA, 72 h; series mostly up to 28.7 µM. The method in brief:
as §1

A further test deals with CP192. The test is described as above. The conditions noted are these: P. falciparum in erythrocytes, SYBR Green DNA, 72 h; series mostly up to 28.7 µM. In outline: as §1

Luciferin 4-monooxygenase (Photinus pyralis), sequence (P08659 whole entry, looked up): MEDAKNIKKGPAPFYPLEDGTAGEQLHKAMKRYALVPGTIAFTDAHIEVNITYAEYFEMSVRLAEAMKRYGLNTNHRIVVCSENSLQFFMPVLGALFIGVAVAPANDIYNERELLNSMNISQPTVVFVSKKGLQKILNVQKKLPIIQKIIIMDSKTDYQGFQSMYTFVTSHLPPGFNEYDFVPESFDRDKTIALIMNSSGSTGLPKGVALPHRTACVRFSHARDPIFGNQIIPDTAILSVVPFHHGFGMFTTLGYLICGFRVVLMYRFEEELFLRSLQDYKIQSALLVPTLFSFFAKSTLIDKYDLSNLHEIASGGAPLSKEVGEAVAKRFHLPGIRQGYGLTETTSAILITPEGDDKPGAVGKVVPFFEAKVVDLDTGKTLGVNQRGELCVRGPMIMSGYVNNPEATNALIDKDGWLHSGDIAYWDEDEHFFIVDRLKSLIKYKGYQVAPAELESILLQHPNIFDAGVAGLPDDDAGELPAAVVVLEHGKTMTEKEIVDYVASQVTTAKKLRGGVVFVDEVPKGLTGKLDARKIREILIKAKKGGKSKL
ATP-dependent 6-phosphofructokinase (Trypanosoma brucei brucei), sequence (O15648 whole entry, looked up): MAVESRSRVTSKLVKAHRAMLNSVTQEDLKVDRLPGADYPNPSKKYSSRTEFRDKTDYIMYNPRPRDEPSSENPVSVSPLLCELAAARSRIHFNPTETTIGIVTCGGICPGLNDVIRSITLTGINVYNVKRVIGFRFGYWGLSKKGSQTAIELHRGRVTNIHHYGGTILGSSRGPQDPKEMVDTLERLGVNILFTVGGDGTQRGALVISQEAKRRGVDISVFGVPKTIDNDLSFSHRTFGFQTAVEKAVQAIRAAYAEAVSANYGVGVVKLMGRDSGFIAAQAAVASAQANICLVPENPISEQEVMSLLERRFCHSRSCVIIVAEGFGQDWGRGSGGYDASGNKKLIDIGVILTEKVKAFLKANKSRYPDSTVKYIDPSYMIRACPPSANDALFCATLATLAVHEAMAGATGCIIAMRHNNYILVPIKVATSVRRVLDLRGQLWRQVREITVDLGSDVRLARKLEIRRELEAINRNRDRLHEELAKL

`NC(CSSCC(N)C(=O)O)C(=O)O` (stereo not drawn): the Potency entry (in [1]; in [2]; with CP185; with CP211; with CP238; with CP252) was “inactive” in each case. In addition, the Potency entry in the test with CP262, in the test on CP265, with CP269, with CP286, in the test with CP315 and in the test on CP329 was “inactive” throughout. For the same compound, the Potency result in the test with DFO2036, in the test with Dd2, in the test on ECU, with FAB9, in the test on JCK and with N140 was “inactive” in each case. Besides, the activity, negative = inhibition in test [3] (parasite line A) is 5.04%; in test [3] (parasite line B), 19%.

For the compound `COc1ccc2cc1Oc1cc3c(cc1OC)CC[N+](C)(C)C3Cc1ccc(cc1)Oc1c(OC)c(OC)cc3c1C(C2)[N+](C)(C)CC3` (stereo not drawn), the Potency entry (in [1]; in [2]; in the test with CP185; in the test on CP192; in the test on CP211; in the test with CP238) was “inactive” in each case. The Potency entry in the test on CP252, in the test on CP262, in the test on CP265, in the test with CP269, in the test with CP286 and with CP315 was “inactive” throughout. The Potency entry with CP329, in the test on DFO2036, in the test with Dd2, with ECU, in the test on FAB9 and in the test with JCK was “inactive” in each case. For the same compound, the Potency result in the test on N140 was “inactive”. Moreover, the activity, negative = inhibition was 13.3% in [3] (parasite line A) and 0.155% in test [3] (parasite line B).

As to `CC(C)CCCC(C)C1CC(=O)C2=C3CCC4CC(O)CCC4(C)C3CCC21C` (stereo not drawn), the Potency entry (in test [1]; in test [2]; in the test with CP185; in the test on CP192; in the test with CP211; in the test on CP238) was “inactive” throughout. Moreover, the Potency result in the test with CP252, in the test with CP262, with CP265, in the test on CP269, in the test on CP315 and in the test on CP329 was “inactive” in each case. In addition, the Potency result in the test with DFO2036, in the test on ECU, with FAB9, with JCK and in the test on N140 was “inactive” each time. Besides, the values for the activity, negative = inhibition in test [3] (parasite line A) and in test [3] (parasite line B) were 4.35% and -0.553%, respectively. For the same compound, in the test with Dd2, the Potency was 12.6 µM (active).

With `CCC(C)C(N)C(=O)O` (stereo not drawn), the Potency entry (in test [1]; in test [2]; in the test with CP185; in the test with CP192; in the test with CP211; in the test on CP238) was “inactive” each time. Moreover, the Potency result in the test with CP252, in the test on CP262, in the test with CP265, with CP269, in the test on CP286 and with CP315 was “inactive” each time. Further, the Potency entry in the test on CP329, in the test on DFO2036, with Dd2, in the test with ECU, with FAB9 and with JCK was “inactive” in each case. The Potency entry in the test on N140 is “inactive”. The activity, negative = inhibition in [3] (parasite line B) is -1.6%.

As for `CC1=C(C/C=C(\C)CCCC(C)CCCC(C)CCCC(C)C)C(=O)c2ccccc2C1=O` (stereo not drawn), the Potency result (in test [1]; in test [2]; in the test with CP185; with CP192; in the test with CP211; in the test with CP238) was “inactive” in each case. For the same compound, the Potency entry in the test on CP252, in the test with CP262, with CP269, with CP315, in the test with CP329 and in the test with DFO2036 was “inactive” throughout. In addition, the Potency result in the test with ECU, in the test on FAB9 and with JCK was “inactive” in each case. Moreover, the activity, negative = inhibition in [3] (parasite line A) was -26.3%. Also, the Potency with Dd2 is 8.91 µM (active).
